# Phagocytosis inh = blocks phagocytosis by macrophages | J774A.1 macrophage IgG-bead phagocytosis, imaging | actives 0.07% (n = 110,000) | AID 1029 | inhibition, % at 5 µM;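 active means inhibition above the mean of the plate negative controls plus 5 SD, cut at about 13% in these data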;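 further: phagocytic index as fraction of beads internalized from green versus red external bead signal; plate controls were DMSO negative control for no effect and cytochalasin-D positive control for full effect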
# MRP resist rev = reverses drug resistance mediated by MRP; H69AR cells + 2 uM doxorubicin, CellTiter-Glo, 72 h; actives 0.04% (n = 85,000); differential viability (reversal), % at 10 µM; AID 602;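 active means viability drop by adding the cancer drug above about 55%, with treated viability meeting a 40% cutoff, limit read from the data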;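 further: viability without doxorubicin minus viability with 2 µM doxorubicin for each compound; larger differential means the compound sensitizes cells more to doxorubicin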
# MRP-1 activ = activates MRP-1; viability increase, % at 10 µM; actives 0.61% (n = 140,000); H69AR cells + doxorubicin, viability rescue, CellTiter-Glo;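 active means viability gain under doxorubicin at or above a set limit, the compound median plus 3 SD, cut at about 4.7% in these data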;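 further: MRP-1 overexpressing cells given doxorubicin 25 µM after compound pretreatment; 18-22 h compound pretreatment then 72 h with doxorubicin before readout; 0% = doxorubicin-only wells and 100% = vehicle-treated cells without doxorubicin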
# Numbers without * were called inactive; . = not tested or not shown; [ ] = dose if it differs, or a comment. The list is not random: actives were taken first. Their share in the collection is about 0.69%.
SMILES,Phagocytosis inh,MRP resist rev,MRP-1 activ
Brc1cccc(OCCCCN2CCCCC2)c1,-5.5,.,-2.7
O=C1CC(c2ccccc2)c2cc(O)ccc2O1 (configuration not stated),.,.,5.1*
CC(C)c1nnc(NC(=O)CSc2ncn[nH]2)s1,1.6,-9.1,4.8*
COc1cc(C2(O)CCCCC2C)cc(OC)c1OC (configuration not stated),2.0,.,-1.7
O=C(Nc1ccc(N2CCCCC2)c(C(=O)O)c1)c1ccco1,-0.2,-1.8,-0.9
CCOC(=O)C1=C(C)Nc2ncnn2C1c1ccc(N(C)C)cc1 (configuration not stated),-0.8,14.3,-2.3
CCOC(=O)CSc1nnc(CSc2nc3sc4c(c3c(=O)[nH]2)CCCC4)n1-c1ccccc1,.,-14.0,-0.5
Cc1ccc(CN2CCN(Cc3ccccc3C(F)(F)F)CC2)cc1,-0.1,.,-1.9
CCCCCOc1ccc(/C=c2\sc3nc(=O)c(-c4ccccc4)nn3c2=O)cc1OC,-3.7,.,0.1
CCCCCCC1CC(CSc2ncn[nH]2)OC1=O (configuration not stated),1.5,1.0,7.2*
COc1ccc(C(=O)N2CCC(C(=O)Nc3ccc4c(c3)OCO4)CC2)cc1,-0.4,.,-1.8
CCCc1cc(-c2nc(-c3ccc(Cl)cc3)cs2)ccn1,3.5,.,3.5
O=C(Nc1ccc(CCC(=O)N2CCCC2)cc1)c1ncn[nH]1,0.5,0.2,-3.1
CCOC(=O)c1c(-c2cccc([N+](=O)[O-])c2)csc1NC(=O)C1CCCCC1,.,.,9.4*
COc1ccc(/C=C2/SC(=O)N(CCNC(=O)C3CCCN3C(=O)c3cccs3)C2=O)cc1 (configuration not stated),2.9,.,0.9
COc1ccc(Nc2ccc3nnc(-c4ccc(Br)cc4)n3n2)cc1,-0.5,.,0.4
CCCCOc1ccc(CSc2ncn[nH]2)cc1,-0.1,13.3,9.8*
Cc1ccc(C(=O)N/N=C(\CC(C)C)c2ccccc2)cc1,-4.3,.,-3.9
COc1ccc(C(=O)NCc2ccc(-c3nc4ccccc4s3)cc2)cc1,0.7,.,7.5*
Cc1nc(=O)c(-c2ccccc2)c(C)n1-c1ccccc1O,3.3,-7.5,2.1
Cc1ccc(Cn2ccc(NC(=O)c3noc4c3CCCCC4)n2)cc1,-0.9,-0.2,4.7*
Cc1onc(-c2ccccc2)c1C(=O)OCC(=O)Nc1ccc2c(c1)OCO2,0.1,13.4,1.9
Cn1c(N2CCCC2)nc2c1c(=O)n(Cc1ccc(Cl)cc1)c(=O)n2C,-0.4,8.7,-0.2
CC(=O)Nc1ccc(-n2c(C)nc(=O)c(-c3ccccc3)c2C)cc1,-0.2,-7.6,11.0*
CC(C)c1ccccc1NC(=O)c1cccc(NC(=O)c2ccccc2)c1,-0.5,-0.2,-2.7
SMILES,Phagocytosis inh,MRP resist rev,MRP-1 activ
COc1ccccc1NC(=O)CSC1=NCCN1,-2.6,.,50.1*
c1ccc(N2CCN(c3nc(-c4cccs4)nc4ccccc34)CC2)cc1,-5.6,.,7.3*
COC(=O)c1sccc1N/N=C/c1cccc(Oc2ccccc2)c1,-13.2,.,3.9
O=C(COC(=O)c1c(Cl)cccc1Cl)Nc1cc(Cl)ccc1Oc1ccccc1,4.5,.,6.6*
Cc1cc([N+](=O)[O-])nn1CCCC(=O)N1CCN(c2ccccc2)CC1,-6.1,.,-2.1
Cc1onc(-c2ccccc2Cl)c1C(=O)OCC(=O)Nc1ccc2c(c1)OCO2,-0.7,11.5,5.7*
O=C(COc1ccc2ccccc2c1Br)Nc1ncn[nH]1,-1.6,-17.2,0.4
O=C(NCCN1C(=O)S/C(=C/c2ccccc2)C1=O)C1CCCN1C(=O)c1cccs1 (configuration not stated),-7.4,.,7.5*
COc1ccccc1CNC(=O)C(=O)NCC1OCCN1C(=O)c1cccs1 (configuration not stated),-12.0,.,1.6
Nc1ccc(C(=O)OCC(=O)N2CCc3ccccc3C2)cc1[N+](=O)[O-],4.8,.,-0.8
O=C(CC(Nc1ccc(F)cc1)C(=O)O)c1ccccc1 (configuration not stated),-0.4,10.1,-0.6
Cc1ccccc1NC(=O)CSC(N)=O,0.8,-22.3,-1.0
Oc1ccc(-c2nc(-c3ccc(O)c(O)c3)cs2)cc1,2.1,-26.6,9.1*
COc1ccccc1NC(=O)CSC(N)=O,-0.5,-27.3,5.6*
CCOC(=O)c1ccc(N2C(=O)c3n[nH]c(C)c3C2c2ccc(OC)cc2)cc1 (configuration not stated),0.5,11.6,0.3
O=C(CO/N=C\c1ccccc1)Nc1ccccc1C(=O)N1CCOCC1,-1.7,.,-1.3
CCc1noc(C)c1C(=O)Nc1ncc(C)s1,2.0,21.0,0.1
Cc1nc(-c2ccccc2)sc1-c1nc(-c2cccs2)ncc1S(=O)(=O)c1ccccc1,1.2,.,0.3
O=C(CSc1ncn[nH]1)Nc1ccc(Br)cc1F,-0.4,-9.9,7.0*
CCC(=O)Nc1ccc(S(=O)(=O)Nc2cccc(C)c2)cc1OC,-1.7,2.5,0.1
CCCCCOc1ccc(CSc2ncn[nH]2)cc1,.,17.8,6.3*
CCOc1ccc(-c2nc(C#N)c(N3CCCCCC3)o2)cc1,-0.6,-10.1,5.7*
O=C(Cc1sc(-c2ccccc2Cl)nc1-c1ccccc1)Nc1ccc(F)cc1,4.0,-11.1,0.1
CCCCCOC(=O)Nc1ccc(S(=O)(=O)Nc2cccc([N+](=O)[O-])c2)cc1,-5.6,.,-0.3
CCc1nc(C)cn1S(=O)(=O)c1cc(C)c(OC)c(C)c1C,-0.8,5.7,-2.6
SMILES,Phagocytosis inh,MRP resist rev,MRP-1 activ
O=C(c1ccco1)N1CCN(c2nc(C3CC3)nc3c2nnn3Cc2ccccc2Cl)CC1,.,-6.1,7.0*
CCOC(=O)c1[nH]c(C(=O)O)c(CCC(=O)OC)c1C,.,.,-0.8
Cc1onc(-c2c(Cl)cccc2Cl)c1C(=O)NCC1CCCO1 (configuration not stated),-4.8,15.8,-2.1
CCN(CC)C(=S)SCC(=O)Nc1nc(-c2ccccc2)c(-c2ccccc2)o1,-10.9,.,-2.9
CN1CCN(c2nc(-c3cccs3)nc3ccccc23)CC1,-5.1,.,-0.9
O=C(COc1ccccc1-c1ccccc1)c1ccccc1,-3.4,.,2.3
COC(=O)CCc1c(C)[nH]c(C(=O)OCc2ccccc2)c1C,-0.6,-4.0,5.1*
Cc1ccc(NC(=O)N(Cc2ccc3c(c2)OCO3)Cc2cc3cc4c(cc3[nH]c2=O)OCCO4)cc1,-0.8,55.3*,-3.8
CCCCOC(=O)Nc1ccc(C(C)C)cc1,.,-0.7,6.0*
Cc1ccccc1NC(=S)NCC(c1cccnc1)N(C)C (configuration not stated),-6.6,.,-1.5
Nc1c(C(O)(C(F)(F)F)C(F)(F)F)cc(C(O)(C(F)(F)F)C(F)(F)F)c2ccccc12,.,-0.7,-6.8
N#Cc1nc(COc2cccc(Cl)c2)oc1N1CCCC1,-0.4,11.0,-2.1
O=C(COc1cccnc1[N+](=O)[O-])Nc1ccccc1Sc1ccccc1,-9.3,.,-0.1
Cc1ccc(Cn2ccc(NC(=O)c3noc4c3CCCC4)n2)cc1,-1.1,-5.2,0.1
Cc1onc(-c2c(F)cccc2Cl)c1C(=O)NCC1COc2ccccc2O1 (configuration not stated),16.2*[artifact],5.0,-0.4
CCCOc1ccc(CSc2nc3ccccc3[nH]2)cc1,.,.,-3.1
CC(C)CCOc1ncnc2c1sc1nc3c(cc12)CSC(C)(C)C3,.,-4.7,6.3*
CC(C)(C)SCCNC(=O)/C=C/c1ccc(F)cc1,-4.4,.,-1.4

# Assay outcomes: PubChem BioAssay, several laboratories
